Measured values taken from PubChem BioAssay (NCI).
This is part of a sample that, as a whole, favours compounds with a hit. Of some 83,000 tested, about 20% had one in any assay.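 The test compound was applied at a single concentration to cells in 96-well plates for 48 hours, and percent growth was recorded.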 Active and inactive are the calls of the source. The calls were made as follows: active = growth percent below 10; inactive = the rest.

Columns and labels:
Assay in all cases: NCI-60 one-dose screen, 48 h (100 = growth as untreated, 0 = no growth, -100 = all killed)
Conditions in all cases: 10 µM unless noted
[1] = tested on: SR leukemia
[2] = tested on: RPMI-8226 leukemia
[3] = tested on: OVCAR-8 ovarian
[4] = tested on: OVCAR-5 ovarian
[5] = tested on: OVCAR-4 ovarian
[6] = tested on: SK-OV-3 ovarian
[7] = tested on: IGROV1 ovarian
[8] = tested on: OVCAR-3 ovarian
[9] = tested on: NCI/ADR-RES ovarian
[10] = tested on: HS 578T breast

Measured: growth

C=C[C@@H]1C[C@@H]2Cc3c(C)cc(C)cc3N1O2
inactive: [2] 74.7% | [3] 98% | [4] 86.5% | [5] 83.6% | [6] 105% | [7] 106% | [8] 103% | [9] 102%
active: [1] 6.7%

CNc1ccc(Br)c2c1C(=O)c1ccccc1C2=O
inactive: [1] 101% | [2] 87.8% | [3] 105% | [4] 111% | [5] 100% | [6] 112% | [7] 99.1% | [8] 121% | [9] 103%

COc1cc(-c2ncn(/C=C\C(=O)OC(C)C)n2)cc(C(F)(F)F)c1
inactive: [2] 67.5% | [4] 18.4% | [6] 28.1% | [7] 14.3%
active: [1] 2.46% | [3] 9.36% | [5] 0.627% | [8] -42.1% | [9] 2.76%

CCN(CC)CCOC(=O)C(c1ccccc1)(c1ccccc1)C(C)C
inactive: [1] 84% | [2] 96% | [3] 87% | [4] 87.2% | [5] 94.8% | [6] 81.9% | [7] 78.2% | [8] 80.5% | [9] 79.2%

Cc1nc2ncccc2nc1Nc1ccc(S(=O)(=O)Nc2ccccn2)cc1
inactive: [1] 92.2% | [2] 84.5% | [3] 93.6% | [4] 103% | [5] 102% | [6] 89.1% | [7] 72.6% | [10] 92.9% | [9] 98.2%

COc1ccc(-c2nc3sc(-c4cc(OC)c(OC)c(OC)c4)nn3c2/C=C2/C(=O)Nc3ccc(F)cc32)cc1
inactive: [1] 18.6% | [2] 13.3% | [3] 21.9% | [9] 37.6%
active: [4] 3.01% | [5] -32.4% | [6] 6.67% | [7] -39.3% | [8] -60.9%

C/C(=N/NC(=S)Nc1ccccc1)c1nc2ccc(Cl)cc2[nH]1
active: [1] -36.1% | [2] 5.52% | [3] -39.8% | [4] -35.8% | [5] -79.3% | [6] -17.7% | [7] 7.58% | [8] -59.5% | [9] -12.7%

C=C1c2nc3ccccc3n2C=C(c2ccc(Cl)cc2)N1Cc1ccccc1
active: [5] -8.06%
inactive: [1] 23.7% | [2] 35.3% | [3] 75.6% | [4] 99.9% | [6] 83.4% | [7] 106% | [8] 92.2% | [10] 87% | [9] 79.4%

O=[N+]([O-])c1cc(Cl)c2[nH]c3c(Cl)cc([N+](=O)[O-])cc3c2c1
active: [1] 2.53% | [2] 3.11% | [3] -2.33% | [4] 9.08% | [5] -24.8% | [6] -11.9% | [7] 9.12% | [9] 6.85%
inactive: [8] 16.8%

CCc1cnc(=S)n(-c2ccccc2)c1
inactive: [1] 99.6% | [2] 119% | [3] 113% | [4] 97.3% | [5] 135% | [6] 105% | [7] 105% | [8] 98.5% | [9] 98.3%

O=S1(=O)CCC(N(/N=C/c2ccco2)c2ccccc2)C1 (centres undefined)
inactive: [1] 91% | [2] 100% | [3] 94.7% | [4] 107% | [5] 127% | [6] 110% | [7] 104% | [8] 105% | [9] 98.7%

O=C1CCCCC1(c1ccccc1)c1ccccc1
inactive: [1] 106% | [2] 111% | [3] 110% | [4] 97.4% | [5] 71.8% | [6] 101% | [7] 101% | [8] 106% | [9] 96.1%

O=C1Nc2ccc3c(c2/C1=C\c1cc2c(cc1Br)OCO2)OCO3
active: [5] -45.5% | [6] 2.7% | [7] -7.11% | [10] -14.5% | [9] 1.49%
inactive: [1] 29.3% | [2] 14.4% | [3] 35% | [4] 65.2%

Cc1nc2ncccc2nc1Nc1ccc(S(=O)(=O)Nc2cncs2)cc1
inactive: [1] 102% | [2] 88.4% | [3] 103% | [4] 96.4% | [5] 98.6% | [6] 86.2% | [7] 51% | [10] 92.8% | [9] 98%

CCOC(=O)C1=C(C)NC(C)=C(C(=O)OCC)C1(C)C
inactive: [1] 90.6% | [2] 94.8% | [3] 102% | [4] 99.7% | [5] 101% | [6] 110% | [7] 131% | [8] 112% | [10] 107% | [9] 122%

CN1CCN(CCCOc2ccc3nc(Nc4ccc(Cl)c(C(F)(F)F)c4)ccc3c2)CC1
active: [1] 2.08%
inactive: [2] 18.1% | [3] 73.6% | [4] 72.1% | [5] 66.6% | [6] 91.4% | [7] 46.2% | [8] 59.3% | [9] 62.8%

Cc1cc(N/N=C/c2nc(-c3ccc(Br)cc3)oc2C)c2cc(Cl)ccc2n1
inactive: [3] 41.4% | [4] 102% | [6] 104% | [7] 92.6% | [8] 45.2% | [9] 69.2%
active: [1] 5.46% | [2] -9.52% | [5] -74.2%

O=C(CN1CCN(c2cc3c(cc2F)c(=O)c(C(=O)N/N=C/c2ccccc2O)cn3C2CC2)CC1)N/N=C\c1ccccc1O
inactive: [1] 14.6% | [2] 25.4% | [3] 25.8% | [4] 39% | [5] 19.8% | [6] 34.5% | [7] 21.5% | [8] 30.7% | [10] 57.4% | [9] 23.6%

O=S(=O)(CC(O)(c1ccccc1)c1ccccc1)CC(O)(c1ccccc1)c1ccccc1
inactive: [1] 118% | [2] 94.7% | [3] 75.8% | [4] 94.9% | [5] 80.9% | [6] 77% | [7] 66.5% | [8] 77.1% | [9] 86.1%

N#C/C(=C1C=C/C(=N/O)C(Cl)=C/1)c1ccc(Cl)cc1
inactive: [1] 78.5% | [2] 20.7% | [3] 66.3% | [4] 129% | [5] 88.9% | [6] 121% | [7] 45.4% | [8] 31.7% | [9] 63.1%

Nc1nc(-c2ccccc2)c(CCCOc2ccc(NC(=O)CBr)cc2)c(=O)[nH]1
inactive: [1] 117% | [2] 112% | [3] 98.3% | [4] 104% | [5] 92.1% | [6] 125% | [7] 125% | [10] 99.1% | [9] 106%

O=C(Nc1ccncc1)C(=O)c1cn(S(=O)(=O)c2ccccc2F)c2ccccc12
inactive: [1] 16.4% | [3] 35.2% | [4] 69.3% | [5] 57.1% | [6] 87.5% | [7] 52%
active: [2] 9.83% | [8] -27.1% | [9] -17.7%

OB(O)c1cccc(-c2nc3ccc4[nH]ncc4c3c3c2CCCC3)c1F
inactive: [1] 48.7% | [2] 50.7% | [3] 52.8% | [4] 75.1% | [5] 76.4% | [7] 41.1% | [8] 62.5% | [9] 53.7%
active: [6] -10.7%

O=C(NNC(=O)N1c2ccccc2C=Cc2ccccc21)c1ccccc1
inactive: [1] 96.6% | [2] 104% | [3] 105% | [4] 103% | [5] 103% | [6] 112% | [7] 110% | [8] 113% | [9] 99.8%

c1ccc(-c2nnc(-c3ccccn3)s2)nc1
inactive: [1] 96.7% | [2] 54.8% | [3] 94% | [4] 92.2% | [5] 91.5% | [6] 95.2% | [7] 80.7% | [8] 95.5% | [9] 83%

C=C[C@@H]1C[C@H](O)Cc2c(C)cc(C)cc2N1
inactive: [1] 82.8% | [2] 84.7% | [3] 98.5% | [4] 89.3% | [5] 108% | [6] 106% | [7] 109% | [8] 112% | [9] 97.1%

Cc1csc(NC(c2ccc(Br)cc2)c2c(C)nc3ccccn23)n1 (centres undefined)
inactive: [1] 96.6% | [2] 74.7% | [3] 88.6% | [4] 88.2% | [5] 81.5% | [6] 85.3% | [7] 86.5% | [8] 96.7% | [9] 95.4%

Cc1ccc(Cc2c(C=O)nc(N)[nH]c2=O)c2ccccc12
inactive: [1] 63.5% | [2] 99.6% | [3] 89.6% | [4] 117% | [5] 97.6% | [6] 96.6% | [7] 106% | [10] 109% | [9] 103%

O=[N+]([O-])c1cc(S(=O)(=O)Oc2ccccc2)ccc1Cl
active: [1] 1.34% | [5] -28.4% | [7] -78.2% | [8] -94.7%
inactive: [2] 17% | [3] 40.7% | [4] 66.8% | [6] 102% | [9] 46.6%
